Source: PubChem BioAssay (NCI)
Where “and” joins values, the source holds several entries; their conditions need not be identical. Identical values can stand only once. This is part of a sample that, as a whole, favours compounds with a hit. Of some 79,000 tested, about 15% had one in any assay. The source holds several records for some structures; these can differ, active in one and inactive in another. Calls of active or inactive are those of the source. Cut-off read from the data, not from the text of the source: active = growth inhibition above about 70%; inactive = the rest.

Tests used:
[1] = NCI Yeast Anticancer Drug Screen. Data for the rad52 strain (AID 147);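 note: 0% = growth of vehicle-treated control cultures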; details: S. cerevisiae rad52 mutant growth inhibition, stronger effect = higher value
Procedure, shortened: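 DNA repair-defective yeast; compound exposure; growth scored against vehicle controls.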

[2] = NCI Yeast Anticancer Drug Screen. Data for the wt1 strain (AID 149);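 note: 0% = growth of vehicle-treated wt1 cultures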; details: S. cerevisiae wt1 strain (SPY 50644) growth inhibition, stronger effect = higher value
Procedure, shortened: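 Each compound is tested on wt1 yeast and the loss of growth versus vehicle gives the inhibition value.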

[3] = NCI Yeast Anticancer Drug Screen. Data for the rad50EPP+ strain (AID 151);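 note: 0% = growth of vehicle-treated control cultures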; details: S. cerevisiae rad50 mutant strain, stronger effect = higher value
Procedure, shortened: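 rad50EPP+ yeast treated with test compounds. Readout: growth vs vehicle control.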

[4] = NCI Yeast Anticancer Drug Screen. Data for the rad50 strain (AID 155);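 note: 0% = growth of vehicle-only cultures of the same strain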; details: S. cerevisiae rad50 strain growth inhibition, stronger effect = higher value
Procedure, shortened: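 Vehicle-treated cultures provide the reference for the growth inhibition reported for compound-exposed, repair-deficient yeast.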

[5] = NCI Yeast Anticancer Drug Screen. Data for the mec2-1 strain (AID 157); details: S. cerevisiae mec2-1 strain, stronger effect = higher value
Procedure, shortened: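 Growth inhibition is read against vehicle-treated controls after compound exposure of the mec2-1 yeast strain, which is defective in DNA damage repair or cell cycle control.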

[6] = NCI Yeast Anticancer Drug Screen. Data for the rad14 strain (AID 159);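 note: 0% = growth of vehicle-treated control cultures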; details: S. cerevisiae rad14 strain growth inhibition, stronger effect = higher value
Procedure, shortened: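 Inhibition of growth is reported for a repair-deficient yeast mutant following compound treatment, calculated relative to cultures that received vehicle.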

[7] = NCI Yeast Anticancer Drug Screen. Data for the sgs1 mgt1 strain (AID 161);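 note: 0% = growth of cultures given vehicle only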; details: S. cerevisiae sgs1 mgt1 strain, stronger effect = higher value
Procedure, shortened: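 Yeast cells carrying a defined DNA-repair defect were exposed to test compounds. Growth inhibition was measured relative to vehicle-treated controls.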

[8] = NCI Yeast Anticancer Drug Screen. Data for the CLN2oe strain (AID 163);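 note: 0% = growth of vehicle-only control cultures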; details: S. cerevisiae CLN2oe strain, stronger effect = higher value
Procedure, shortened: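 Compound-treated yeast; growth vs vehicle ctrl = % inhibition. Genetically altered strain (cell-cycle control).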

[9] = NCI Yeast Anticancer Drug Screen. Data for the cln2 rad14 strain (AID 165);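 note: 0% = growth equal to vehicle treated cultures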; details: S. cerevisiae cln2 rad14 strain, stronger effect = higher value
Procedure, shortened: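 Growth inhibition, relative to vehicle-treated controls, is the read-out. The test organism is a yeast strain with defined genetic alterations, cln2 rad14.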

[10] = NCI Yeast Anticancer Drug Screen. Data for the bub3 strain (AID 167); details: S. cerevisiae bub3 mutant strain, stronger effect = higher value
Procedure, shortened: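 Mutant yeast screening strain plus compound; vehicle-treated cultures serve as the 0% inhibition reference.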

[11] = NCI Yeast Anticancer Drug Screen. Data for the wt2 strain (AID 169); details: S. cerevisiae wt2 strain growth inhibition, stronger effect = higher value
Procedure, shortened: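 Compound exposure of yeast; growth compared with vehicle controls; inhibition reported.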

[12] = NCI Yeast Anticancer Drug Screen. Data for the mlh1 strain (AID 171);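 note: 0% = growth of vehicle-treated control cultures of the same strain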; details: S. cerevisiae mlh1 strain growth inhibition, stronger effect = higher value
Procedure, shortened: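 Compounds are applied to a genetically altered yeast strain, and its growth is compared with that of vehicle-treated cultures to give percent inhibition.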

[13] = NCI Yeast Anticancer Drug Screen. Data for the sgs1 strain (AID 173);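 note: 0% = growth of vehicle-only control cultures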; details: S. cerevisiae sgs1 mutant, stronger effect = higher value
Procedure, shortened: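 Compounds applied to genetically altered yeast; growth compared with vehicle-treated cultures to give % inhibition.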

[14] = NCI Yeast Anticancer Drug Screen. Data for the mlh1 rad18 strain (AID 175); details: S. cerevisiae mlh1 rad18 strain growth inhibition, stronger effect = higher value
Procedure, shortened: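 Cells of a genetically altered yeast strain, deficient in DNA damage repair, were treated with compound. Their growth was then compared with that of vehicle-treated cultures to give inhibition.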

[15] = NCI Yeast Anticancer Drug Screen. Data for the rad18 strain (AID 177); details: S. cerevisiae rad18 mutant growth inhibition, stronger effect = higher value
Procedure, shortened: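 Compounds are applied to a repair-deficient yeast strain, and growth is compared with that of vehicle-treated cultures to give percent inhibition.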

[16] = NCI Yeast Anticancer Drug Screen. Data for the mgt1 strain (AID 153); details: S. cerevisiae mgt1 mutant growth inhibition, stronger effect = higher value
Procedure, shortened: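 Growth inhibition relative to vehicle controls was scored for the mgt1 yeast strain after compound exposure.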

[17] = at 5.0 µM (retest, dose inferred, filed as 0.5)
[18] = at 50.0 µM (retest, dose inferred, filed as 5.0)

Measured: growth inhibition

c1ccc2[nH]c(-c3cscn3)nc2c1
33.4% (inactive) and 84.8% (active): [10]; at 50.0 µM
inactive: [1]; at 1.2 µM -3% | [1]; at 3.7 µM -3% | [1]; at 11.0 µM -3% | [1]; at 33.0 µM 2% | [1]; at 100.0 µM -1% | [2]; at 1.2 µM -1% | [2]; at 3.7 µM -3% | [2]; at 11.0 µM -2% | [2]; at 33.0 µM -5% | [2]; at 100.0 µM -4% | [3]; at 1.2 µM 0% | [3]; at 3.7 µM 0% | [3]; at 11.0 µM 3% | [3]; at 33.0 µM 16% | [3]; at 100.0 µM 29% | [4]; at 1.2 µM -2% | [4]; at 3.7 µM 3% | [4]; [17] -19% | [4]; at 11.0 µM -1% | [4]; at 33.0 µM 4% | [4]; [18] -2% | [4]; at 50.0 µM -4.2% and 39.9% | [4]; at 100.0 µM 11% | [5]; at 1.2 µM -2% | [5]; at 3.7 µM -8% | [5]; [17] -12% | [5]; at 11.0 µM -3% | [5]; at 33.0 µM -6% | [5]; [18] 4% | [5]; at 50.0 µM 7.6% and 38.2% | [5]; at 100.0 µM -8% | [6]; at 1.2 µM -4% | [6]; at 3.7 µM -5% | [6]; at 11.0 µM -3% | [6]; at 33.0 µM -5% | [6]; at 100.0 µM -2% | [7]; [17] -3% | [7]; [18] 13% | [7]; at 50.0 µM -4% and -3% | [8]; at 1.2 µM -7% | [8]; at 3.7 µM -3% | [8]; at 11.0 µM -7% | [8]; at 33.0 µM -11% | [8]; at 100.0 µM -19% | [9]; [17] -25% | [9]; [18] -24% | [9]; at 50.0 µM -19.7% and 32.1% | [10]; at 1.2 µM 6% | [10]; at 3.7 µM 8% | [10]; [17] 5% | [10]; at 11.0 µM 12% | [10]; at 33.0 µM 36% | [10]; [18] 56% | [11]; at 1.2 µM -3% | [11]; at 3.7 µM -3% | [11]; at 11.0 µM -6% | [11]; at 33.0 µM -5% | [11]; at 100.0 µM 0% | [12]; at 1.2 µM -2% | [12]; at 3.7 µM -2% | [12]; at 11.0 µM -7% | [12]; at 33.0 µM -3% | [12]; at 100.0 µM 11% | [13]; at 1.2 µM -1% | [13]; at 3.7 µM -3% | [13]; at 11.0 µM -1% | [13]; at 33.0 µM -3% | [13]; at 100.0 µM -2% | [14]; [17] 14% | [14]; [18] 1% | [14]; at 50.0 µM -37% and 39.7% | [15]; at 1.2 µM -1% | [15]; at 3.7 µM -3% | [15]; at 11.0 µM -2% | [15]; at 33.0 µM 3% | [15]; at 100.0 µM 18%
active: [10]; at 100.0 µM 70%

CCOC(=O)C(Br)C(Br)c1ccccc1Cl (stereo unspecified)
inactive: [1]; at 1.2 µM 6% | [1]; at 3.7 µM 23% | [2]; at 1.2 µM -4% | [2]; at 3.7 µM 7% | [2]; at 11.0 µM 46% | [3]; at 1.2 µM 24% | [3]; at 3.7 µM 62% | [4]; at 1.2 µM 5% | [4]; at 3.7 µM 17% | [4]; [17] 23% | [4]; at 11.0 µM 68% | [5]; at 1.2 µM 0% | [5]; at 3.7 µM 12% | [5]; [17] 30% | [5]; at 11.0 µM 47% | [6]; at 1.2 µM 0% | [6]; at 3.7 µM 10% | [6]; at 11.0 µM 47% | [7]; [17] 46% | [8]; at 1.2 µM -2% | [8]; at 3.7 µM 3% | [8]; at 11.0 µM 47% | [9]; [17] 13% | [10]; at 1.2 µM -1% | [10]; at 3.7 µM 7% | [10]; [17] 22% | [10]; at 11.0 µM 47% | [11]; at 1.2 µM -2% | [11]; at 3.7 µM 22% | [12]; at 1.2 µM 9% | [12]; at 3.7 µM 23% | [13]; at 1.2 µM 10% | [13]; at 3.7 µM 34% | [14]; [17] 39% | [15]; at 1.2 µM 10% | [15]; at 3.7 µM 29%
active: [1]; at 11.0 µM 83% | [1]; at 33.0 µM 99% | [1]; at 100.0 µM 99% | [2]; at 33.0 µM 99% | [2]; at 100.0 µM 99% | [3]; at 11.0 µM 96% | [3]; at 33.0 µM 99% | [3]; at 100.0 µM 99% | [4]; at 33.0 µM 99% | [4]; [18] 99% | [4]; at 50.0 µM 99.7% | [4]; at 100.0 µM 99% | [5]; at 33.0 µM 99% | [5]; [18] 100% | [5]; at 50.0 µM 99.8% | [5]; at 100.0 µM 99% | [6]; at 33.0 µM 98% | [6]; at 100.0 µM 99% | [7]; [18] 99% | [7]; at 50.0 µM 99.8% | [8]; at 33.0 µM 99% | [8]; at 100.0 µM 99% | [9]; [18] 99% | [9]; at 50.0 µM 99.4% | [10]; at 33.0 µM 98% | [10]; [18] 99% | [10]; at 50.0 µM 99.8% | [10]; at 100.0 µM 99% | [11]; at 11.0 µM 93% | [11]; at 33.0 µM 99% | [11]; at 100.0 µM 99% | [12]; at 11.0 µM 92% | [12]; at 33.0 µM 99% | [12]; at 100.0 µM 99% | [13]; at 11.0 µM 94% | [13]; at 33.0 µM 99% | [13]; at 100.0 µM 99% | [14]; [18] 99% | [14]; at 50.0 µM 99.5% | [15]; at 11.0 µM 89% | [15]; at 33.0 µM 99% | [15]; at 100.0 µM 99%

COC(=O)CC1CCc2c(ccc3ccccc23)C1(C)C(=O)OC (stereo unspecified)
inactive: [1]; at 1.2 µM -1% | [1]; at 3.7 µM 2% | [1]; at 11.0 µM 14% | [1]; at 33.0 µM 5% | [1]; at 100.0 µM 32% | [2]; at 1.2 µM -2% | [2]; at 3.7 µM -4% | [2]; at 11.0 µM 7% | [2]; at 33.0 µM -10% | [2]; at 100.0 µM -1% | [3]; at 1.2 µM 5% | [3]; at 3.7 µM 16% | [3]; at 11.0 µM 16% | [3]; at 33.0 µM 48% | [3]; at 100.0 µM 45% | [16]; at 1.2 µM -3% | [16]; at 3.7 µM 0% | [16]; at 11.0 µM -2% | [16]; at 33.0 µM 17% | [16]; at 100.0 µM 53% | [4]; at 1.2 µM 1% | [4]; at 3.7 µM 2% | [4]; [17] -5% | [4]; at 11.0 µM 10% | [4]; at 33.0 µM 15% | [4]; [18] 21% | [4]; at 50.0 µM 15.3% | [4]; at 100.0 µM 37% | [5]; at 1.2 µM -3% | [5]; at 3.7 µM -2%
